Screening data from PubChem.
GLP1R cytotox: qHTS of GLP-1 Receptor Inverse Agonists: Cytotox Screen. HEK293 cAMP-luciferase reporter cells, luminescence, 24 h. Potency, µM (doses to about 38.3 µM), hits mostly inhibitors. 410,000 compounds, 0.13% hits;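 also: loss of luciferase light is scored as toxicity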
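Here, cytotoxicity is scored as loss of luminescence. The MLSMR collection was tested on cells seeded in medium containing 10% Nu serum, with a 24 hr compound exposure preceded by 12 hours of culture.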
DRD3 agonist: qHTS of D3 Dopamine Receptor Agonist: qHTS. D(3) dopamine receptor (Homo sapiens), P35462. D3R DiscoveRx beta-arrestin cells, luminescence, 90 min. max activation, %. 410,000 compounds, 0.58% hits; in the data active = max activation above about 30%
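Agonist mode: compounds and dopamine controls were applied to plated cells for 90 min at 37 degrees C after an overnight attachment at 1500 cells/well. Luminescent read-out followed 30 - 60 minutes at room temperature with DiscoveRx detection reagent.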
GLP1R inv ag: qHTS of GLP-1 Receptor Inverse Agonists (Inhibition Mode); HEK293 GLP-1R CRE-luciferase, luminescence, 24 h; GLP-1R form is constitutively active; 410,000 compounds, 1.6% hits; Potency, µM (titrated, usually from 38.3 µM), most hits filed as inhibitors; AID 624417, 2012; Glucagon-like peptide 1 receptor (Homo sapiens), P43220; also: nearly all actives have a fitted effect of over 55% in size
Target sequence (P43220 whole entry, looked up): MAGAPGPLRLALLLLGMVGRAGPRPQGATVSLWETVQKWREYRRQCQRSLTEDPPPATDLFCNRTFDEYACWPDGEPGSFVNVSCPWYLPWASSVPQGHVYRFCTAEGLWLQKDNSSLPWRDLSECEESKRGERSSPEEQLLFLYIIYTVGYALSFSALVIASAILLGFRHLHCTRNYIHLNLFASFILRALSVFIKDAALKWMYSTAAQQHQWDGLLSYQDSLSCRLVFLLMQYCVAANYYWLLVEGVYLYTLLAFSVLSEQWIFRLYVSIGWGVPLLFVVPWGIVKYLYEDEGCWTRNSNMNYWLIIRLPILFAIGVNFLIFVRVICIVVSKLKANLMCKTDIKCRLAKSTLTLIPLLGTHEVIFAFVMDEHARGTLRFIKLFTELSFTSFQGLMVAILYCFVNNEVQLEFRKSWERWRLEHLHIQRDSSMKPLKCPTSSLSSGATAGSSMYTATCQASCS
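Assay principle: reduced luminescence from a cAMP-responsive reporter in HEK293 cells co-expressing a constitutively active GLP-1R. Conditions: 24 hr compound incubation, 37 deg C, 5% CO2.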
GLP-1R agonist: qHTS of GLP-1 Receptor Agonists | Glucagon-like peptide 1 receptor (Homo sapiens), P43220 | HEK293 GLP-1R CRE-luciferase, luminescence, 4-6 h; cells express a hypersensitive GLP-1R form | Potency, µM (titrated, usually from 45.6 µM), usual class: activators | 380,000 compounds, 0.007% hits
ClpP mod: qHTS Assay for Activators of ClpP. Potency, µM (doses to about 57.5 µM). ATP-dependent Clp protease proteolytic subunit (Bacillus subtilis (strain 168)), P80244. 340,000 compounds, 1.9% hits. purified B. subtilis ClpP, FRET peptide cleavage, 20 min; active = well fitted falling curve with a large enough effect; inconclusive = small, poorly fitted or top-dose-only effect; inactive = no such curve, though single readings can be large or run the other way; also: the source files actives as falling curves though it sought activators and does not explain the sign; nearly all actives have a fitted effect of over 65% in size
Target sequence (P80244 whole entry, looked up): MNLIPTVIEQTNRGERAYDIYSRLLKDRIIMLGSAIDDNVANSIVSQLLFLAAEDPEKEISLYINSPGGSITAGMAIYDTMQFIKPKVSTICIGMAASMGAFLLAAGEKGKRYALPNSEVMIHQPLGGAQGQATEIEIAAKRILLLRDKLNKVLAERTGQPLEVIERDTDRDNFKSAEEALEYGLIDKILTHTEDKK
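Purified B. subtilis ClpP, 10 microg/mL final in Tris/HCl pH8 with KCl, BSA, glycerol and Tween-20, cleaved an Abz/nitrotyrosine-quenched decapeptide. Fluorescence (ex 320, em 430) was read at 0 and 20 min at room temperature. Delta was normalized to 5.8 microM ADEP and DMSO/no-enzyme controls.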
D3 antag: qHTS of D3 Dopamine Receptor Antagonist: qHTS; D(3) dopamine receptor (Homo sapiens), P35462; D3R cells, DiscoveRx beta-arrestin luminescence, antagonist mode; active compounds read low; AID 652054, 2013; max response, negative = inhibition, %; 360,000 compounds, 2.5% hits; in the data active = max response below about -50%; inconclusive = no clear call, values can overlap the other calls
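Cells plated overnight at 1500 cells/well, then exposed to library compounds with dopamine controls for 90 minutes at 37 degrees C. DiscoveRx reagent added for 30–60 minutes at room temperature; luminescence read, quantitative HTS format.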
Hits are given with their value; . = inactive; ? = inconclusive; / = no result shown. This is a sample that favours compounds with a hit; in the whole collection about 5.7% have one here. Unless noted, calls follow the shape of the dose curve; as a rule, active = well fitted curve in the direction sought with a large enough effect; inconclusive = small, poorly fitted or top-dose-only effect, or another doubt; inactive = no such curve, though single readings can be large; an effect the other way counts as inactive or inconclusive.

SMILES	GLP1R cytotox	DRD3 agonist	GLP1R inv ag	GLP-1R agonist	ClpP mod	D3 antag
O=C(CN1CCC(N2CCCCC2)CC1)N1CCCc2ccccc21	.	.	.	.	.	-76
O=S(=O)(c1ccc(F)c(F)c1)N1CCN(Cc2ccc3c(c2)OCO3)CC1	.	.	?	.	.	.
CCOC(=O)c1ccc(NC(=O)c2cc3c(n(-c4ccc(C)cc4)c2=O)CC(C)(C)CC3=O)cc1	.	.	.	.	.	/
Cc1ccc(C)c(CSc2cn(CCNC(=O)c3ccccc3F)c3ccccc23)c1	.	.	?	.	.	/
Cc1ccc(N(CC(=O)NCc2ccc(OC(C)C)cc2)S(=O)(=O)N(C)C)cc1	.	.	.	/	.	/
OC(CSc1ccccc1)CN1CCN(c2ccc(Cl)cc2)CC1 (stereo unspecified)	.	.	?	.	/	-86
O=S(=O)(c1cccs1)N1CN(Cc2ccco2)c2nc3ccccc3nc21	.	.	1.8µM	.	/	.
O=C(c1ccco1)N1CCN(Cc2ccc(Cl)cc2)CC1	.	.	.	.	.	.
CCCC(=O)N(C1CC(C)C(C#N)(C#N)C1(C#N)C#N)N(C)C (stereo unspecified)	?	.	?	.	/	-62
CCCCn1nnnc1C(c1cc2ccccc2o1)N1CCOCC1 (stereo unspecified)	.	.	.	.	.	.
CN(CC(=O)NCc1ccc(Cl)cc1)S(=O)(=O)c1ccc2c(c1)c(=O)n(C)c(=O)n2C	.	.	.	.	.	/
CCOc1ccc(NC(=O)CSc2oc(-c3ccco3)nc2S(=O)(=O)c2ccccc2)cc1	.	.	.	/	.	/
COc1ccc(Cc2c(-c3cccc(Cl)c3)nc3cc(C)c(Br)c(C)n23)c(C)c1	.	.	8.9µM	.	.	.
COc1ccc(-n2c(=O)c3c4c(sc3n(Cc3ccc(C(C)(C)C)cc3)c2=O)CCC4)c(OC)c1	.	.	6.3µM	/	.	/
CCOC(=O)C1CCC(CN(Cc2ccc(Cl)cc2)S(=O)(=O)c2ccc(Br)cc2)CC1 (stereo unspecified)	.	.	.	/	.	/
COc1cc(OC)cc(C(=O)N2CCC(c3ccncc3)CC2)c1	.	.	.	/	.	/
CC(C)Cc1nc(C(N)=O)c2[nH]c(=O)n(-c3ccc(F)cc3)c2n1	.	.	.	.	.	.
CC(O)(c1cccc(F)c1)c1nc(-c2cccc(C(F)(F)F)c2)cs1 (stereo unspecified)	.	.	?	.	.	-53
COc1cc2c(cc1NC(=O)COc1ccccc1OC)oc1ccccc12	.	.	.	.	25.1µM	.
CN(C)CCN1C(=O)C2C(C(=O)Nc3cc(Cl)cc(Cl)c3)C3C=CC2(O3)C1C(=O)NC1CCCCC1 (stereo unspecified)	.	.	10µM	.	.	.
Cc1cc(C)cc(CN2CCC(Oc3ccc(C(=O)N4CCCC4)cc3)CC2)c1	.	.	10µM	.	.	.
CCN=c1scc(-c2ccccc2)n1/N=C/c1ccccn1	.	.	3.16µM	.	/	.
C=CCOc1ccccc1CN1CCC(C(=O)Nc2cccc(-c3ccn[nH]3)c2)CC1	?	.	7.9µM	.	.	.
CCC(CC)C(=O)Nc1ccc(S(=O)(=O)N2CCC(c3nc4ccccc4s3)CC2)cc1	.	.	.	/	.	/
O=C(O)c1cc(=O)c2c3nc4ccccc4oc-3cc(=O)c2[nH]1	/	.	/	.	.	/
SMILES	GLP1R cytotox	DRD3 agonist	GLP1R inv ag	GLP-1R agonist	ClpP mod	D3 antag
Cc1cccc(NC(=O)CC2CCC2)c1	.	.	.	.	.	.
CCOc1cc(CNC(=O)C2CCN(c3nc4ccccc4[nH]3)CC2)cc(OCC)c1OCC	.	.	.	/	.	/
CCc1ccc(N2CC(C(=O)N3CCN(c4ccccn4)CC3)CC2=O)cc1 (stereo unspecified)	.	.	?	.	28.2µM	.
CCOC(=O)c1ccc(Nc2nc3nonc3nc2Nc2cccc(C)c2C)cc1	?	.	2.8µM	/	.	/
C=CCn1c(=N)c(C(=O)NCCCOC)cc2c(=O)n3ccccc3nc21	.	.	.	.	6.31µM	.
Cc1cc2oc(=O)cc(CN3CCC(C)CC3)c2cc1Cl	.	.	.	.	.	-52
Cc1cccc(N=C2NN=C(c3ccccc3F)CS2)c1C	.	.	?	.	/	.
O=C(Nc1sc2c(c1C(=O)O)CCC2)c1ccccc1	?	.	.	.	.	-52
COc1cccc(NC(=O)c2cnc(SCC(=O)N3CCOCC3)n(C)c2=O)c1	.	.	.	/	.	/
Cc1ccc(-n2nc(C)c3c(C)c(CCC(=O)NCc4ccccc4Cl)c(C)nc32)cc1	.	.	.	/	.	/
CC(C(=O)Nc1ncc2c(n1)CC(C)(C)CC2=O)N1C(=O)c2ccccc2C1=O (stereo unspecified)	.	.	.	.	28µM	.
COc1cc2c(cc1OC)C(CNC(=O)C=Cc1cc(OC)c(OC)c(OC)c1)C2 (stereo unspecified)	.	.	.	.	.	.
Cc1nc(SCC(=O)N2CCN(c3ccccc3)CC2)c2oc3ccccc3c2n1	.	42	.	.	.	.
O=C(C(O)c1ccccc1)N1CCN(S(=O)(=O)c2ccc(OC(F)(F)F)cc2)CC1 (stereo unspecified)	.	.	.	/	.	.
CCOC(=O)[C@]12CCCC=C1N(Cc1ccc3c(c1)OCO3)C(=O)[C@H](CC(=O)NCCc1ccccc1OC)C2	.	.	?	.	.	.
CCOc1ccccc1NC(=O)C1(S(=O)(=O)c2ccc(Cl)cc2)CC1	.	.	7.1µM	.	/	.
CCc1ccc(-c2cc(C)no2)cc1S(=O)(=O)NCCCN1CCN(c2ccccc2)CC1	.	.	?	.	.	-77
CC(Nc1nc(-c2ccccc2)nc2ccccc12)c1ccccc1 (stereo unspecified)	.	.	?	.	.	.
O=C(CCN1C(=O)/C(=C/c2ccccc2)SC1=S)NCCc1ccc(O)cc1	?	.	5.01µM	.	.	.
